Data on 91 compounds can be found in PubChem BioAssay AID425 (Sanford-Burnham Center for Chemical Genomics, 2006).

The inhibition is the drop in the measured response relative to a control, in per cent.

Several values for one entry are separate records, joined by “and”; a condition that tells them apart may be missing. Identical values can stand only once. The campaign covered roughly 110,000 compounds. About 190 (0.17%) were called active. What follows is part of a selection rich in actives, with near analogues and random picks from the rest. Potency and affinity values are given separately. Values without a mark were called inactive. No stated cut-off is given here; in the data, active means inhibition above about 50%; inactive means the rest.

The test deals with Dual specificity protein phosphatase 6 (Rattus norvegicus) (UniProt Q64346). The test can be described thus: inhibition of rat DUSP6 enzyme activity – biochemical, in vitro, primary screen (AID 425).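 Further: plate controls were vehicle for no effect and reference inhibitor for full effect.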 To be noted: recombinant MKP-3 phosphatase activity, fluorescence; at 20 µM; stronger effect = higher value.
Chain of Dual specificity protein phosphatase 6 (Rattus norvegicus) (Q64346 whole entry, looked up): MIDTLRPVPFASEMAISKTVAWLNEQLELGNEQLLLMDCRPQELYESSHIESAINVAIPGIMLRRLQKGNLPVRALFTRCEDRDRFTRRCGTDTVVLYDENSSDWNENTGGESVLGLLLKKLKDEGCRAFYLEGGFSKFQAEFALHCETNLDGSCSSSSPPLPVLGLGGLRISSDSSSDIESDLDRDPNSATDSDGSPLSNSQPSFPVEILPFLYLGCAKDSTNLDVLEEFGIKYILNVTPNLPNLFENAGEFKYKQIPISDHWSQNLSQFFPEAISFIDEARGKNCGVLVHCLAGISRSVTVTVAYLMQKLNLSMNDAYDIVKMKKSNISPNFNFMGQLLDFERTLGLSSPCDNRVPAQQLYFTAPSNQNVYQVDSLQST
On to `COc1ccc2nc(SCC(=O)Nc3ccccc3)[nH]c2c1`, for which the inhibition was -2.1%. As to `COc1ccc(/C=N/NC(=O)CCn2c3ccccc3c3ccccc32)cc1`, the inhibition was 0.1%.

On to `CCOC(=O)c1c2c(n(C)c1CO)C(=O)C(=O)c1ccc(Br)cc1-2`, for which the inhibition is 120% (active). With `CCCOc1cccc(C(=O)Nc2ccc(Br)cc2C(=O)O)c1`, the inhibition was 2.6%. Then `O=C(/C=C/c1ccco1)/C=C/c1ccc(-c2ccc(Cl)c(Cl)c2)o1`, with 75.1% (active). Under `O=C(O)c1ccccc1-c1ccc(/C=c2\sc3nc4cc(Br)cnc4n3c2=O)o1` stands 52.1% (active); under `COc1ccccc1N1C(=O)C(=Cc2cccn2C)C(=O)NC1=S`, 93.6% (active); under `Cc1ccc(-c2csc3nnc(SCC(=O)Nc4nsc(-c5ccccc5)n4)n23)cc1`, -3.1%. Regarding `COc1ccc(C2C(C(C)=O)=C(O)C(=O)N2c2nc3ccccc3s2)c(OC)c1` (stereo unspecified), the inhibition was -1.5%. Then `COC(=O)c1cc2c([nH]c3ccccc32)c(C)n1`, with -4%.

Take `CCOC(=O)CSc1nnc(Cn2nnc(-c3ccccc3)n2)n1C`: the inhibition is 0.9%.

With `CCOC(=O)c1ccc(NC(=O)CN(c2ccccc2OC)S(=O)(=O)c2ccccc2)cc1`, the inhibition was -2.1%. As to `CC(C)CCNC(=O)Cn1cc2c(n1)CCCCC2`, the inhibition was -5.2%. For `O=C(O)c1cccc2c1NC(c1ccccc1Br)C1CC=CC21` (stereo unspecified), the inhibition is 15.1%. Turning to `NC(=O)c1cc(NC(=O)COc2ccc(F)cc2)c(Cl)cc1Cl`, the inhibition is -1.1%. As for `O=c1[nH]c(=O)n(-c2ccccc2Cl)c(O)c1C=C1C=CC=N1`, the inhibition was 3.3%. As for `CN1CCN(CCCn2cnc3c(=O)oc4ccccc4c32)CC1`, the inhibition is -0.6%.

Regarding `Cc1ccc(-n2ncc(C(=O)N3CCc4ccccc4C3)c2NC(=O)c2ccco2)cc1C`, the inhibition is -7.8%. As for `O=C(O)c1ccc(N=Cc2ccc([N+](=O)[O-])s2)cc1`, the inhibition was 83.1% (active). For the compound `O=C1c2ccccc2-c2onc3ccc(N4CCCCC4)c1c23`, the inhibition is 10.8%. Then `NC(=O)c1cc(-c2ccccc2)sc1N`, with 3.8%. Turning to `CCOC(=O)c1nc2ccccc2s1`, the inhibition was -6.5%. Take `Cc1ccc2c(c1)c1nc3ccccc3nc1n2CCN1CCOCC1`: the inhibition was 1.9%. Take `CN1C(=O)c2oc3ccc(Br)cc3c(=O)c2C1c1ccncc1` (stereo unspecified): the inhibition is 2.2%. On to `N#CC1=C(N)N(c2ccccc2)C(c2ccco2)C1(C#N)C#N` (stereo unspecified), for which the inhibition is -9.8%. Then `O=C(O)c1cccc2c1NC(c1ccc(Cl)cc1)C1CC=CC21` (stereo unspecified), with 69.9% (active); and `CCN1CCOC(c2ccccc2)C(C(=O)OC)C1C(=O)OC` (stereo unspecified), with 49.2%. As to `CCOC(=O)N1CCC(N2C(=O)c3ccccc3C2=O)CC1`, the inhibition was 1.8%. Under `CCOc1ccc(-n2c(SCC(N)=O)nc3c([nH]c4ccccc43)c2=O)cc1` stands -3.1%. Turning to `CCN(CC)c1ccc(/C=C2/SC(=O)N(CNc3ccc(OC)c(Cl)c3)C2=O)cc1`, the inhibition was 2.6%. For the compound `Cn1cccc1/C=C1/C(=O)NC(=S)N(c2cccc(Cl)c2)C1=O`, the inhibition is 60.6% (active). For `Cn1c(=O)oc2cc(S(=O)(=O)Nc3ccc(Cl)cc3F)ccc21`, the inhibition is -2.1%.

As for `CCN1C(=O)N(COC(C)=O)C2C1N(COC(C)=O)C(=O)N2CC` (stereo unspecified), the inhibition was 3.5%. As for `COc1c(Cl)cc(C(=O)Nc2ccc(N3CCOCC3)cc2)cc1Cl`, the inhibition is 3.1%. Under `CC(C)(C)c1ccc(OCC(=O)NC2CCS(=O)(=O)C2)cc1` (stereo unspecified) stands 3%; under `CN(C)CCCNC(=O)c1ccc(CN(c2ccccc2)S(C)(=O)=O)cc1`, -6.3%; under `COc1ccc(C(=O)c2no[n+]([O-])c2C(=O)c2ccc(OC)cc2)cc1`, -8.8%. Take `O=C(O)CC(NC(=O)C(c1ccccc1)c1ccccc1)c1ccco1` (stereo unspecified): the inhibition is -9.2%. As to `Cc1c(-c2cccc(Cl)c2)nc2ccccc2c1C(=O)O`, the inhibition was 1.1%.

Take `O=C(c1ccccc1)c1cc(Cl)ccc1N=Cc1ccc([N+](=O)[O-])s1`: the inhibition is 0.8%. On to `CCOc1ccc2nc(Nc3nc(O)c(C)c(=O)[nH]3)nc(C)c2c1`, for which the inhibition is 0.7%. Under `CCC(C(=O)NC1CCCC1)N(C(=O)Cn1nnc(-c2ccc(C)o2)n1)C(C)(C)C` (stereo unspecified) stands -14.3%; under `O=C1NC(=S)S/C1=C\c1ccccc1OS(=O)(=O)c1ccc([N+](=O)[O-])cc1`, 1.6%.

`Cc1c(CCC(=O)O)c(=O)oc2cc3occ(-c4ccc(F)cc4)c3cc12`: the inhibition was 8.5%. As to `O=C1NC(=S)N/C1=C/c1ccc2c(c1)OCO2`, the inhibition is 5.3%. Under `O=[N+]([O-])c1ccc(C=NC23CN4CN(CN(C4)C2)C3)s1` stands 94.6% (active); under `Oc1c(Br)ccc(Cl)c1C=Nc1cccc2nsnc12`, 117% (active); under `Oc1ccccc1/C=N/Nc1cc(N2CCCC2)nc(N2CCCC2)n1`, 119% (active). For the compound `CCc1ccc(C=NC23CN4CN(CN(C4)C2)C3)s1`, the inhibition is -1.3% and -8.8%. Under `COc1ccccc1/C=C/C=N/NC(=O)CSc1nc2ccccc2n1C` stands 1.8%; under `CCOc1ccccc1C=Nc1cc(Cl)cc(Cl)c1`, -0.8%.

For `O=C(c1ccc([N+](=O)[O-])cc1)N1CCN(Cc2ccccn2)CC1`, the inhibition is 1.2%. With `O=S(=O)(NCCOCCNS(=O)(=O)c1ccccc1)c1ccccc1`, the inhibition was -1.6%. Take `O=C1N/C(=N\N=C\c2cccc([N+](=O)[O-])c2)SC1Cc1cccc(Cl)c1Cl` (stereo unspecified): the inhibition is -3%. `O=C(COc1ccc(=O)n(-c2ccccc2)n1)Nc1ccccc1`: the inhibition was 1.2%.

Turning to `Cc1ccc2oc(-c3cccc(NC(=O)COc4ccccc4[N+](=O)[O-])c3C)nc2c1`, the inhibition was 0.7%.

Take `Oc1ccc(N=Nc2ccc(Cl)cc2)c2cccnc12`: the inhibition was 2.7%. In the case of `COc1cccc(N2C(=O)/C(=C/c3ccccc3[N+](=O)[O-])SC2=S)c1`, the inhibition is 3%.

On to `CCOC(=O)CNC(=O)CSc1nnc(Cn2cnc3ccccc32)n1C`, for which the inhibition was -4.9%. Then `Brc1ccc(-c2nc(Cc3ccccc3)no2)cc1`, with -2.5%; and `COc1cc2c(C#N)c(N3CCOCC3)nc(N)c2c(N)n1`, with -5.5%; and `CCOc1ccc(-c2cc(OCC)c3c(C)oc(C)c3c(=[O+]CC)c2)cc1`, with 3.9%. Consider `CC1(C)OC(=O)C(=Cc2ccc(-c3ccc(Cl)cc3Cl)o2)C(=O)O1`, for which the inhibition is 7.8%.

In the case of `CCSc1nc(-c2cccs2)nc2c1c(=O)n(C)c(=O)n2C`, the inhibition was -4.4%. As to `CC(=O)C(C(C)=O)C1=C(Cl)C(=O)C(=O)c2ccccc21`, the inhibition was 71% (active). Then `O=C(NCCNc1ccc(Cl)cc1[N+](=O)[O-])c1ccccc1Cl`, with 1.9%; and `Cc1ccc(NC(=O)COc2ccc(Br)cc2)c(C)c1`, with 2.7%.

For `CCc1ccc(OCC(=O)NCCN(C)C)c(Br)c1`, the inhibition was -12%. For the compound `COc1ccc(/C=N/NC(=O)COc2ccc3c(C)cc(=O)oc3c2)cc1`, the inhibition is -1.4%.

For the compound `O=C(O)c1cccc2c1NC(c1cccc(Cl)c1Cl)C1CC=CC21` (stereo unspecified), the inhibition is 27.8%. With `O=c1/c(=C\c2ccc(-c3cccc(Cl)c3)o2)sc2nc3ccccc3n12`, the inhibition is 0.1%.

For `Oc1ccccc1/C=N/Nc1cc(N2CCOCC2)nc(N2CCOCC2)n1`, the inhibition was 5.6%. For the compound `Cc1ccc(C)c(C(=O)COC(=O)c2ccc(Br)o2)c1`, the inhibition is -15.9%. As to `CCOC(=O)CCn1nnc(N)n1`, the inhibition was -5%. On to `O=[N+]([O-])c1cccc(C2Nc3ccc4ccccc4c3C3C=CCC32)c1` (stereo unspecified), for which the inhibition was 8.7%. Turning to `Cc1cccc(C=Nc2ccc(-c3nc4ccc(C)cc4s3)cc2)c1`, the inhibition is -2.3%. Then `O=C1C(=O)c2ccccc2C(Cl)=C1Cl`, with 23%.

Turning to `COc1ccc(/C=C2\C=C(c3ccc(Br)cc3)OC2=O)cc1[N+](=O)[O-]`, the inhibition is 5.6%.

Turning to `COc1ccc(C(=O)NC(=S)Nc2ccc(I)cc2)cc1`, the inhibition was 1.2%.

As for `COC(=O)c1cc(C(=O)OC)cc(S(=O)(=O)O)c1`, the inhibition is -0.1%. Turning to `O=C(c1ccc(S(=O)(=O)NCC2CCCO2)cc1)N1CCc2ccccc21` (stereo unspecified), the inhibition was 8.3%.

Regarding `CC1CCN(C(=O)CSc2nc3c(cnn3-c3ccccc3)c(=O)[nH]2)CC1`, the inhibition is -9.5%. For `CN1CCN(/N=C/c2ccc([N+](=O)[O-])s2)CC1`, the inhibition was 2.9%.

Turning to `Cc1ccc(-c2ccccc2)n1-c1ccc(O)c(C(=O)O)c1`, the inhibition is 42.1%. As to `Cc1cc(=O)n2[nH]c(C)c(-c3ccc(Cl)cc3)c2n1`, the inhibition was -8.5%. In the case of `O=C(Nc1ccc(C(=O)N2CCOCC2)cc1)Nc1cccc2ccccc12`, the inhibition is 2%. Under `CC1(C)OC(=O)C(=Cc2ccc(I)o2)C(=O)O1` stands 101% (active). On to `O=C(O)c1cc(O)ccc1NC(=O)C(c1ccccc1)c1ccccc1`, for which the inhibition was 4.4%.

Regarding `Cc1ccccc1C=Nc1ccc(O)cc1`, the inhibition is 112% (active). Then `CC1CC(=O)c2cnc(NCC3CCCO3)nc2C1` (stereo unspecified), with -7.6%; and `CCN(CC)c1ccc(N=Cc2cccc(O)c2O)cc1`, with 16.1%.
